Source: PubChem BioAssay (Tox21)
Several values for one entry are separate records, joined by “and”; a condition that tells them apart may be missing. Identical values can stand only once. Inconclusive results are not listed. Entries that show only a call come without a potency. Where a structure was tested more than once in an assay, its records may differ in their call. Activity calls are given as the source filed them. Unless noted, calls follow the shape of the dose curve; as a rule, active = well fitted curve in the direction sought with a large enough effect in the repeat runs; inconclusive = weak or mixed curves; inactive = no such curve, though single readings can be large; an effect the other way counts as inactive or inconclusive.

Assays:
[1] = qHTS assay to identify small molecule agonists of the estrogen receptor alpha (ER-alpha) signaling pathway in the presence of an antagonist - cell viability counter screen (AID 1259386);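 also: cells exposed to compounds for 22 h at 37 °C before the viability read; nearly all actives have a fitted effect of over 30% in size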; also: potency is read from the fitted curve at half-maximal effect
Procedure, shortened: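 The test measures whether compounds kill ER-alpha reporter cells (VM7Luc4E2) under antagonist co-treatment (ICI-182,780, 10.0nM). Fluorescence from CellTiter-Fluor is read after a 22hr exposure.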

[2] = target: Progesterone receptor (Homo sapiens) (UniProt P06401); experiment: qHTS assay to identify small molecule agonists of the progesterone receptor (PR) signaling pathway (AID 1346784; calls by dose curve; also: nearly all actives have a fitted effect of over 30% in size)
Procedure, shortened: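 Beta-lactamase reporter read-out: after 16 hr compound treatment at 37C and a further 2 hr at room temperature with LiveBLAzer B/G FRET substrate, fluorescence was measured in PR-UAS-bla HEK 293T cells grown in 2% charcoal-stripped serum.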

[3] = target: Progesterone receptor (Homo sapiens) (UniProt P06401); experiment: qHTS assay to identify small molecule antagonists of the progesterone receptor (PR) signaling pathway (AID 1346795; active = well fitted inhibition curve with a large enough effect in the signal ratio in the repeat runs, not every such curve was filed as active; the % refers to the signal ratio; also: potency is read from the fitted curve at half-maximal effect)
Procedure, shortened: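 Read-out is fluorescence from the LiveBLAzer B/G FRET substrate, cleaved by a UAS-controlled beta-lactamase in PR-UAS-bla HEK293T cells after 16 hr exposure to compound plus 1 nM promegestone (final), followed by 2 hr at room temperature.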

[4] = qHTS assay to identify small molecule antagonists of the progesterone receptor (PR) signaling pathway - cell viability counter screen (AID 1346798);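 also: HEK293T PR-UAS-bla cells stimulated with the agonist R5020; series mostly up to about 92 µM; nearly all actives have a fitted effect of over 50% in size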
Procedure, shortened: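 HEK293T PR-UAS-bla, 2% charcoal-stripped FBS; 4 hr pre-plate; cpd + R5020, 16 h 37C; LiveBLAzer read first; then CellTiter-Glo 30 min RT, luminescence.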

[5] = qHTS assay to identify small molecule agonists of the progesterone receptor (PR) signaling pathway - cell viability counter screen (AID 1346799; calls by dose curve; also: nearly all actives have a fitted effect of over 45% in size; also: potency is read from the fitted curve at half-maximal effect)
Procedure, shortened: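 Luminescence from CellTiter-Glo, added after the beta-lactamase FRET read in the same wells, gave cytotoxicity in PR-UAS-bla HEK293T cells treated with compounds for 16 hr at 37C.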

[6] = qHTS assay to identify small molecule antagonists of the TGF-beta/Smad signaling pathway - cell viability counter screen (AID 1346824); also: nearly all actives have a fitted effect of over 50% in size
Procedure, shortened: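 Cytotoxicity counter-screen run in the same wells as the beta-lactamase Smad reporter read: CellTiter-Glo luminescence after 30 min at room temperature. HEK 293T SBE-bla cells had 5 hr compound exposure at 37 C with TGF-beta1 (0.25 ng/mL stock).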

[7] = qHTS assay to identify small molecule agonists of the TGF-beta/Smad signaling pathway - cell viability counter screen (AID 1346829); also: nearly all actives have a fitted effect of over 45% in size; also: potency is read from the fitted curve at half-maximal effect
Procedure, shortened: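 Same-well cytotoxicity: CellTiter-Glo added after the 2 hr room-temperature beta-lactamase substrate step, luminescence measured 30 min later; cells had 5 hr of compound at 37 C.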

[8] = qHTS assay to identify small molecule agonists of the TGF-beta/Smad signaling pathway (AID 1346859; active = well fitted activation curve with a large enough effect in the signal ratio in the repeat runs, not every such curve was filed as active; the % refers to the signal ratio; also: series mostly up to about 77 µM)
Procedure, shortened: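 SBE-bla HEK 293T, 4,000 cells/well, plated o/n; cpd in DMSO, 5 hr, 37 C/5% CO2; B/G FRET substrate 2 hr RT; ex 405, em 460/530 nm.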

[9] = target: Thyrotropin-releasing hormone receptor (Homo sapiens) (UniProt P34981); experiment: qHTS assay to identify small molecule antagonists of the thyrotropin-releasing hormone receptor (TRHR) signaling pathway (AID 1346877; active = well fitted inhibition curve with a large enough effect in the repeat runs, not every such curve was filed as active; also: series mostly up to about 51 µM)
Procedure, shortened: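 Overnight-plated (18 h, 37 °C) HEK293 cells expressing TRHR were dye-loaded 2 h, treated with compound, then stimulated with TRH at 1 nM final. Fluorescence intensity was captured every second for 3 min.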

[10] = target: Thyrotropin-releasing hormone receptor (Homo sapiens) (UniProt P34981); experiment: qHTS assay to identify small molecule agonists of the thyrotropin-releasing hormone receptor (TRHR) signaling pathway (AID 1346891; calls by dose curve; also: potency is read from the fitted curve at half-maximal effect; as to activation: series mostly up to about 58 µM)
Procedure, shortened: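 Intracellular calcium rise, read as fluorescence every second for 3 min, served as the agonist signal in dye-loaded HEK293 cells expressing TRHR; each compound ran at 15 concentrations in triplicate.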

[11] = Human pregnane X receptor (PXR) small molecule agonists, qHTS cell viability counter screen (AID 1346977); also: nearly all actives have a fitted effect of over 50% in size; also: potency is read from the fitted curve at half-maximal effect
Procedure, shortened: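 PXR-Luc HepG2, 2,000 cells/well, 5% charcoal-stripped FBS; 5hr settle; cpd 24hr, 37C/5% CO2; CellTiter-Fluor at 23hr, read 1hr later (fluorescence).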

[12] = Caspase-3/7 induction in HepG2 cells by small molecules, qHTS assay (AID 1346978); also: nearly all actives have a fitted effect of over 15% in size; also: potency is read from the fitted curve at half-maximal effect
Procedure, shortened: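 Caspase-3/7 induction was measured by Caspase-Glo 3/7 luminescence (30 min, room temperature) after a 17 hr compound exposure of wild-type HepG2 cells seeded at 2,000 per well and pre-incubated 5 hr.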

[13] = Caspase-3/7 induction in CHO-K1 cells by small molecules, qHTS cell viability counter screen (AID 1346979); also: nearly all actives have a fitted effect of over 35% in size; also: potency is read from the fitted curve at half-maximal effect
Procedure, shortened: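 Cells (CHO-K1, wild type) are plated at 1,500 per well and incubated 5hr. Test compounds in DMSO are then pinned in, followed by 16hr at 37C and 5% CO2. Viability is read by CellTiter-Fluor fluorescence after 1hr.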

[14] = Caspase-3/7 induction in CHO-K1 cells by small molecules, qHTS assay (AID 1346980); also: nearly all actives have a fitted effect of over 15% in size
Procedure, shortened: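 Luminescent Caspase-Glo 3/7 read (30min, room temperature) quantified apoptosis induction. Cells were wild-type CHO-K1, treated with compound for 17hr at 37 C and 5% CO2.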

[15] = Caspase-3/7 induction in HepG2 cells by small molecules, qHTS cell viability counter screen (AID 1346981); also: nearly all actives have a fitted effect of over 30% in size; also: potency is read from the fitted curve at half-maximal effect
Procedure, shortened: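 Treatment of HepG2 cells with DMSO-delivered compounds ran 16 hr at 37 C following a 5-hr pre-incubation of 2,000 cells/well. CellTiter-Fluor fluorescence, read after 1 hr, served as the viability measure in a qHTS format.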

[16] = target: Nuclear receptor subfamily 1 group I member 2 (Homo sapiens) (UniProt O75469); experiment: Human pregnane X receptor (PXR) small molecule agonists, qHTS assay (AID 1346982); also: nearly all actives have a fitted effect of over 35% in size; also: potency is read from the fitted curve at half-maximal effect
Procedure, shortened: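 Stable HepG2 line reporting PXR-mediated CYP3A4 expression via luciferase. Treatment: 24 hr with compounds in DMSO at 37 C. Detection: ONE-Glo luminescence.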

[17] = target: Thyrotropin receptor (Homo sapiens) (UniProt P16473); experiment: qHTS assay to identify small molecule antagonists of the thyroid stimulating hormone receptor (TSHR) signaling pathway (AID 1259385; calls by dose curve; also: nearly all actives have a fitted effect of over 20% in size)
Procedure, shortened: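 Antagonist mode: compound-treated TSHR-expressing HEK293 cells were stimulated with 1.5 ng/mL TSH (final) in presence of Ro20-1724 for 30 min at RT. HTRF cAMP detection after 1 h; each compound tested at 15 concentrations, triplicate.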

[18] = target: Nuclear receptor subfamily 1 group I member 2 (Rattus norvegicus) (UniProt Q9R1A7); experiment: Rat pregnane X receptor (rPXR) activation by small molecules, qHTS assay (AID 1346983); details: rPXR luciferase reporter cells, One-Glo luminescence, 24 h; max activation: stronger effect = higher value; also: nearly all actives have a fitted effect of over 20% in size
Procedure, shortened: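 Luminescent readout (One-Glo luciferase, 30 min room temperature) followed 24 hr compound treatment at 37 C of rPXR cells plated 2,000 per well and preincubated 5hr; qHTS format with compounds delivered in DMSO.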

[19] = target: Nuclear receptor subfamily 1 group I member 2 (Homo sapiens) (UniProt O75469); experiment: CYP3A4 induction through human pregnane X receptor (PXR) by small molecules, qHTS assay (AID 1346984); also: nearly all actives have a fitted effect of over 40% in size
Procedure, shortened: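 After 24 h at 37C with compound, DPX-2 cells (HepG2, co-transfected PXR response element and CYP3A4 promoter-luciferase) got 3uM final P450-Glo Luciferin-IPA for 3 h; One-Glo luminescence followed.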

[20] = target: Nuclear receptor subfamily 1 group I member 2 (Homo sapiens) (UniProt O75469); experiment: Human pregnane X receptor (PXR) activation by small molecules, qHTS assay (AID 1346985); also: nearly all actives have a fitted effect of over 40% in size
Procedure, shortened: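 DPX-2 cells (HepG2 co-transfected with a PXR response element and a CYP3A4-promoter luciferase construct) were seeded at 2,000 per well, rested 5 hr at 37C, then exposed to DMSO-dissolved compounds for 24 hr. Activation was read as luciferase luminescence.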

Thyrotropin receptor (Homo sapiens), sequence (P16473 whole entry, looked up): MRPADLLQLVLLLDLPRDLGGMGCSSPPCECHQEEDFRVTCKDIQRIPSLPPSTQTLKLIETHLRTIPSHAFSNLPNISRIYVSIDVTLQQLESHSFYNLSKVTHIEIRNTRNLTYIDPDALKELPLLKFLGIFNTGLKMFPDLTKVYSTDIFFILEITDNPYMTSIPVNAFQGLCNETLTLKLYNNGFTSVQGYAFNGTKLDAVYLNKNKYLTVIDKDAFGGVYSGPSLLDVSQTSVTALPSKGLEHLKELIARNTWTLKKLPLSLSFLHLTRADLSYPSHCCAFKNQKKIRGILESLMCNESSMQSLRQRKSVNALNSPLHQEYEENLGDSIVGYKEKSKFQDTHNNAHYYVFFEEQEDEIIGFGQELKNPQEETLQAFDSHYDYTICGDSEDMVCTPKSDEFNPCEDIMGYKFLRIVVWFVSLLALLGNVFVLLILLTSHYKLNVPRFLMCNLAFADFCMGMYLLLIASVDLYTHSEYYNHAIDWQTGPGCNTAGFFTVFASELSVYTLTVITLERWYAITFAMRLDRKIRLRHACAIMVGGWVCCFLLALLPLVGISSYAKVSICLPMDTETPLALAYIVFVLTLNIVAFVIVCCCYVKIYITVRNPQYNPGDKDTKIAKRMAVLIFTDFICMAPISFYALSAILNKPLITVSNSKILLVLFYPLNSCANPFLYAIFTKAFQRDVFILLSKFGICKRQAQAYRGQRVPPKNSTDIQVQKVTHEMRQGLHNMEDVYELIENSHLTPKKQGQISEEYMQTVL
Progesterone receptor (Homo sapiens), sequence (P06401 whole entry, looked up): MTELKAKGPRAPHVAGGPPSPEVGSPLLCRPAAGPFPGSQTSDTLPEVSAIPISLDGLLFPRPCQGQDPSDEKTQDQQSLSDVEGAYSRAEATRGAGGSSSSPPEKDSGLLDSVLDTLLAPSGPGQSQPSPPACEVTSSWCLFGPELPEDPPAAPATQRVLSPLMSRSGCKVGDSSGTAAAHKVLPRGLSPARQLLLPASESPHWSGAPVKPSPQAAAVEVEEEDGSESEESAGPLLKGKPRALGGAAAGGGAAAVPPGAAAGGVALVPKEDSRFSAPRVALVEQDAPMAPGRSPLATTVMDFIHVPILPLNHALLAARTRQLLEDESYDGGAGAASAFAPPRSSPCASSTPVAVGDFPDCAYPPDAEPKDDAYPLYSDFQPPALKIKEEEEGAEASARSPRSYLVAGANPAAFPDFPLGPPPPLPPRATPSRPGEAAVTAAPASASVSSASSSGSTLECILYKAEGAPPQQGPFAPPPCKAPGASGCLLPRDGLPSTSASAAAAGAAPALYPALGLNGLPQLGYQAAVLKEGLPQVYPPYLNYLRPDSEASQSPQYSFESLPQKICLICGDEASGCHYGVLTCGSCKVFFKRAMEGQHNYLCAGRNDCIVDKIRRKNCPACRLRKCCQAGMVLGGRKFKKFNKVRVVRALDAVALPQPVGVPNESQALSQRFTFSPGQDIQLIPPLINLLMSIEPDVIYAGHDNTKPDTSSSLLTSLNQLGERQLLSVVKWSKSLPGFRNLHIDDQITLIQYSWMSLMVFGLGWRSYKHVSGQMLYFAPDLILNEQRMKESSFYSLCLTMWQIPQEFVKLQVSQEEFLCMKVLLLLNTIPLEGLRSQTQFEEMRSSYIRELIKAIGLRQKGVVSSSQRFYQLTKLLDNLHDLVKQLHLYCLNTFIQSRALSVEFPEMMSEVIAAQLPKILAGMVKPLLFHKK
Thyrotropin-releasing hormone receptor (Homo sapiens), sequence (P34981 whole entry, looked up): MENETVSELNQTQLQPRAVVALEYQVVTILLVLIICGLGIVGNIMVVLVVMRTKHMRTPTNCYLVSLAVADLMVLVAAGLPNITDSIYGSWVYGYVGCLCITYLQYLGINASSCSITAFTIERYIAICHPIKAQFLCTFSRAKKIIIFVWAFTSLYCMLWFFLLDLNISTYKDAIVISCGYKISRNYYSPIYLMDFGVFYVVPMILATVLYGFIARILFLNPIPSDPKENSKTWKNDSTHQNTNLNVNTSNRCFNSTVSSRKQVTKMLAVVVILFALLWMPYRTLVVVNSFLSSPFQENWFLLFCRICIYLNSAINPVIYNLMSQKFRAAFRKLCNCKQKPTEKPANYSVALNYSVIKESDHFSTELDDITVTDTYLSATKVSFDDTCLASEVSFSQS
Nuclear receptor subfamily 1 group I member 2 (Homo sapiens), sequence (O75469 whole entry, looked up): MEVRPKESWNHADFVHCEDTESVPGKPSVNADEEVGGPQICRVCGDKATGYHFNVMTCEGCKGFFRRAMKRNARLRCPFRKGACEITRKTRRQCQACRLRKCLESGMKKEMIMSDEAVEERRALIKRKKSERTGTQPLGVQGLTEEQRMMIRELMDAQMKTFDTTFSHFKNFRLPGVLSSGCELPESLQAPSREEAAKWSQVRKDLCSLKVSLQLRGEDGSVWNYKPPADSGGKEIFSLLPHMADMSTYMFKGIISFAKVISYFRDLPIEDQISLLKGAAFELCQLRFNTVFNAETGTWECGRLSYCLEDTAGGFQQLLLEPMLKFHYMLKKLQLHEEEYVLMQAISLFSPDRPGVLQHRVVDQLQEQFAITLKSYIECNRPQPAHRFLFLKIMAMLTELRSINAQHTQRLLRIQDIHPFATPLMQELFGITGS
Nuclear receptor subfamily 1 group I member 2 (Rattus norvegicus), sequence (Q9R1A7 whole entry, looked up): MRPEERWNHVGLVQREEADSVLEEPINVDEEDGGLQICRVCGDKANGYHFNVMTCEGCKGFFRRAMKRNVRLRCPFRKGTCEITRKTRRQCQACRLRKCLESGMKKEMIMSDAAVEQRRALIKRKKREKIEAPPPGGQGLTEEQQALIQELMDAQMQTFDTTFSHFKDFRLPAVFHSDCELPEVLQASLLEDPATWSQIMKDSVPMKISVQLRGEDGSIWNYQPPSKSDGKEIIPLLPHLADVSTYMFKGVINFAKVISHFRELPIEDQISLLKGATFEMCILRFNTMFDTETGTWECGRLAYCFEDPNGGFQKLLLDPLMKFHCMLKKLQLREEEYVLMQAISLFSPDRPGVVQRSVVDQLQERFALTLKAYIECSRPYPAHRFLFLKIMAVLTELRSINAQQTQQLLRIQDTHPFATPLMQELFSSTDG

Structure (SMILES)	Potency [1]	Potency [2]	Potency [3]	Potency [4]	Potency [5]	Potency [6]	Potency [7]	outcome [8]	outcome [9]	Potency [10]	Potency [11]	Potency [12]	Potency [13]	Potency [14]	Potency [15]	Potency [16]	outcome [17]	max activation [18]	outcome [19]	outcome [20]
NC(=O)/N=N/C(N)=O	inactive	inactive	inactive	inactive	inactive	inactive	inactive	inactive	inactive	inactive	inactive	inactive	inactive	inactive	inactive	inactive				
Cn1c([N+](=O)[O-])cnc1COC(N)=O	inactive	inactive	inactive	inactive	inactive	inactive	inactive	inactive				inactive	inactive	inactive	inactive					
CCCCCCCCCCCCN	inactive	inactive	inactive	inactive	inactive		inactive and 21.9 µM (active)			inactive and 38.9 µM (active)		inactive and 61.1 µM (active)	inactive and 30.6 µM (active)	inactive	inactive	inactive	inactive			
CS(=O)(=O)c1ccc([C@@H](O)[C@@H](CO)NC(=O)C(Cl)Cl)cc1	inactive	inactive	inactive	inactive	inactive	inactive	inactive	inactive				inactive	inactive	inactive	inactive			-0.108% (inactive)	inactive	inactive
C/C=C(C)/C=C/C=C(C)C	inactive	inactive	inactive	inactive	inactive	inactive	inactive					inactive		inactive	inactive	60.4 µM (active) and 27.3 µM (active)				
O=[N+]([O-])c1cc(N(CCO)CCO)ccc1NCCO	34.3 µM (active) and 27.3 µM (active)	inactive	inactive	inactive	inactive	inactive	inactive				30.6 µM (active)	inactive	27.3 µM (active) and 30.6 µM (active)	inactive	30.6 µM (active) and 48.6 µM (active)					
CCCCC(CC)COC(=O)CCCCCCCC(=O)OCC(CC)CCCC (stereo unspecified)	inactive	inactive	8.63 µM (active) and inactive		54.5 µM (active) and inactive	inactive	inactive			inactive	inactive	inactive	43.3 µM (active) and inactive	inactive	inactive		inactive			
O=C(c1ccc(O)cc1)c1ccc(O)cc1O	inactive	inactive	19.5 µM (active)			inactive	inactive		inactive	inactive	inactive	inactive	inactive	inactive	inactive	61.8 µM (active) and 48.6 µM (active)	inactive			
